# Sampled rows, rich in hits. Any-hit rate of the full collection: about 2.4%.
# PLC-beta3 inh – human PLC-beta3 inhibitors, primary screen, biochemical, fluorescence; Purified PLC-beta3, fluorogenic substrate; inhibition, % at 12.2 µM; hit rate 0.18% among 370,000; AID 720704, 2013; in the data active means inhibition above about 11%;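 further: 0% = median of compound wells on plate and 100% = full blocker control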
# Target sequence (Q01970 whole entry, looked up): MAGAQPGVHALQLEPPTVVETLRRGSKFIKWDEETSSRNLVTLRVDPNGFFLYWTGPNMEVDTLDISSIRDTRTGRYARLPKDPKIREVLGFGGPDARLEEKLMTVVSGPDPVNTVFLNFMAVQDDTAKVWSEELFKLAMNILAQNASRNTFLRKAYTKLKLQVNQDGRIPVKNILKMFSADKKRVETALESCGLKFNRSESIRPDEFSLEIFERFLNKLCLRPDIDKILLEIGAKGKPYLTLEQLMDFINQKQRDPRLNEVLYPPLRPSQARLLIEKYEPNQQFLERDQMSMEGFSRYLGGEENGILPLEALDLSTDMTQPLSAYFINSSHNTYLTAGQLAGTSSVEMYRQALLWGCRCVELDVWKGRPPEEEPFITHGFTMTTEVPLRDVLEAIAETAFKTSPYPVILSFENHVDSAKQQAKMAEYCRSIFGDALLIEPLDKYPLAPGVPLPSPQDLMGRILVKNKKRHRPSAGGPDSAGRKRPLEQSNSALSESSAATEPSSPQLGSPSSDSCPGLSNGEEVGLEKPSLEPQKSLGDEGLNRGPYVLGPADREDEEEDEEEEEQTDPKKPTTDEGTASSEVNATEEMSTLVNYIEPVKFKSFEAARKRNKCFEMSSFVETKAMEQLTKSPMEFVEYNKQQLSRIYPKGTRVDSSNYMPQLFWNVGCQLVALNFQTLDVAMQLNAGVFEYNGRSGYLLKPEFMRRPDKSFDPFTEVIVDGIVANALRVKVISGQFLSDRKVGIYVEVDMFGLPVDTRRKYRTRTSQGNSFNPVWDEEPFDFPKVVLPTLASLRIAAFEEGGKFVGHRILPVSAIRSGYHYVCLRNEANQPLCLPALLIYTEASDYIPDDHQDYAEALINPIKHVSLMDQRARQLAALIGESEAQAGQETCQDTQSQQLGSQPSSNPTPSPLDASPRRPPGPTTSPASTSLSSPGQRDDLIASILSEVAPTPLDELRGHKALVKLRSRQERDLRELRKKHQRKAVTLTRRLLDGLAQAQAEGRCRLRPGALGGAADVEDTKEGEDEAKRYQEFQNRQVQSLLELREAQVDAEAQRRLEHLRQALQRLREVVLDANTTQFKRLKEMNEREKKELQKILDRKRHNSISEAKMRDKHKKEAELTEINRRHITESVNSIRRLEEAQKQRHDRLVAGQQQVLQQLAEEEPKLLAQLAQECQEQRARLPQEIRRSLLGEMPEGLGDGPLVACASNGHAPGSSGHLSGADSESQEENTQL
# PLCg1 inh – PLC-gamma1 enzyme inhibitors, primary screen, biochemical, fluorescence, purified enzyme | 1-phosphatidylinositol 4,5-bisphosphate phosphodiesterase gamma-1 (Homo sapiens), P19174 | fluorogenic substrate | inhibition, % at 12.2 µM | hit rate 0.84% among 370,000 | AID 720700, 2013; in the data active means inhibition above about 9.5%
# LEDGF integ inh – blockers of LEDGF/p75-dependent integrase strand transfer – biochemical, TR-FRET, high throughput, primary screen. HIV-1 integrase (with human LEDGF/p75). TR-FRET IN-LEDGF/p75 DNA integration, Eu/Cy5. inhibition, % at 3.7 µM. hit rate 0.64% among 370,000. AID 743269, 2014;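 active means inhibition above the screen-wide mean plus 3 SD, cut at about 13% in these data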;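 further: signal is the Cy5 over europium emission ratio at 671 and 618 nm; 0% = plate median of compound wells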
# UHRF1 binding – UHRF1 methylated DNA binding inhibitors, primary screen, counter-screen for MBD2 inhibitor project, biochemical, TR-FRET, human UHRF1, single concentration; UHRF1 binding to methylated oligo; AID 687016, 2013; hit rate 0.75% among 370,000; inhibition, % at 4.4 µM;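 further: UHRF1 SRA domain binding a hemimethylated CpG hairpin DNA probe; 0% = median of test compound wells and 100% = reference inhibitor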
# MBD2 DNA inh – inhibitors of MBD2 binding to methylated DNA, primary screen, biochemical, TR-FRET, DNA-binding domain, human; Methyl-CpG-binding domain protein 2 (Homo sapiens), Q9UBB5; MBD2 binding to methylated oligonucleotide; inhibition, % at 4.4 µM; hit rate 0.31% among 370,000; in the data active means inhibition above about 13%
# UHRF1 ctr MBD2 – UHRF1 methylated DNA binding inhibitors, counter-screen for MBD2 inhibitor project, biochemical, TR-FRET, human UHRF1 | AID 720530, 2013 | hit rate 25% among 1,000 | UHRF1 binding to methylated oligonucleotide | inhibition, % at 4.4 µM | shares compounds with MBD2 DNA inh;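 further: UHRF1 SRA domain binding a labeled hemimethylated CpG hairpin DNA; 0% = vehicle only and 100% = reference inhibitor with vehicle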
# MBD2 DBD conf – inhibitors of MBD2 binding to methylated DNA, confirmation, biochemical, TR-FRET, DNA-binding domain, human; AID 720531, 2013; hit rate 26% among 1,000; shares compounds with MBD2 DNA inh; TR-FRET MBD2-DBD binding to methylated oligonucleotide; inhibition, % at 4.4 µM; in the data active means inhibition above about 14%
# Active calls of the source: *; i = inactive; · = not tested or not shown. Unless noted, no stated cut-off is given here; in the data, active means inhibition above about 21%; inactive means the rest.
SMILES,PLC-beta3 inh,PLCg1 inh,LEDGF integ inh,UHRF1 binding,MBD2 DNA inh,UHRF1 ctr MBD2,MBD2 DBD conf
C#CCn1c(S(=O)(=O)Cc2ccccc2Cl)nc(-c2ccccc2)c1-c1ccccc1,3.2,2.8,0.0,-0.4,-4.1,·,·
O=C(CCN1C(=O)C2C3C=CC(C4CC34)C2C1=O)Oc1ccccc1 (stereo not drawn),-1.6,0.6,-0.8,-0.2,2.3,·,·
CCOC(=O)c1c(C)oc2c1c(C=NCc1ccccn1)c(O)c1ccccc12,-82.5,-59.4,16.5*,7.4,-6.3,·,·
COc1ccc(CC(=O)NCCS(=O)(=O)N2CCN(c3ccccc3OC)CC2)cc1,-8.8,3.0,0.1,0.8,-3.0,·,·
C#CCN(Cc1ccco1)C(=O)c1nnc2c3cc(OC)ccc3n(S(=O)(=O)c3ccc(OC)cc3)c2n1,-113.1,-82.7,-2.9,1.2,26.2*,6.4,20.0*
COC1=C/C(=C/c2c(N)n3nc(CC(=O)N4CCCC4)sc3nc2=O)C=CC1=O,-51.7,-26.1,5.3,7.2,-1.2,·,·
CCCCOCCCNC(=O)C[C@H]1C[C@@]2(C(=O)OCC)CCCC3=C2N(CCC3)C1=O,7.6,4.8,4.1,-1.2,-4.5,·,·
Cc1n[nH]c(=S)n(NC(=O)CC(=O)Nn2c(=S)[nH]nc(C)c2=O)c1=O,2.3,0.6,-33.0,-12.3,-4.7,·,·
COc1ncccc1-c1cc2nc(NCCCN(C)C)n(C)c(=O)c2s1,-17.0,-9.4,0.4,17.5,14.0*,29.7*,17.3*
Nc1nc(SCC(=O)N2CCN(c3ccc(F)cc3)CC2)n[nH]1,-5.1,-0.2,2.8,1.0,48.0*,4.4,2.6
CC(C)N1CCc2c(sc(NC(=O)C(F)F)c2-c2nc3ccccc3s2)C1,i,i,2.1,-37.5,2.3,·,·
CC(=O)Nc1sc2c(c1-c1nc3ccccc3s1)CCCNC2,-193.4,-149.7,3.8,-3.9,20.5*,9.7,32.0*
CCCCCCC12C(=Cc3cc(C)ccc31)c1ccccc1C(CC(=O)NCc1ccccc1)N2C(=O)OC (stereo not drawn),-12.8,-8.0,6.9,54.4*,29.3*,3.8,1.1
CCOC(=O)Cn1cc(CN2C(C(=O)OC)CN(C3CCCC3)CCS2(=O)=O)nn1 (stereo not drawn),4.2,8.3,4.4,14.6,10.3,·,·
c1ccc(CN2CCCC3(CCCN(Cc4nc(CC5CC5)no4)C3)C2)cc1 (stereo not drawn),-4.9,4.2,-0.1,3.8,1.7,·,·
CCOC(=O)c1c(S(=O)(=O)N2CCN(C3CCCCC3)CC2)c(C)n(C)c1C,-11.1,-3.5,-1.4,0.9,2.9,·,·
Cc1onc(-c2c(Cl)cccc2Cl)c1C(=O)NCCc1ccc(S(N)(=O)=O)cc1,2.2,7.1,2.5,32.3*,14.3*,0.9,5.3
Cc1ccc(Cl)cc1NC(=O)CSc1sc2c(O)cc(=O)[nH]c2c1C#N,-16.2,-7.9,1.8,6.1,4.9,·,·
CCN(CC)S(=O)(=O)c1ccc(C)c(NC(=O)/C=C/c2cccs2)c1,8.1,5.4,6.5,21.7*,10.4,·,·
Cn1cccc1CC(=O)N/N=C/C=C/c1ccco1,-7.9,-10.2,47.6*,52.7*,22.8*,26.2*,24.2*
COc1ccc(C(C(=O)N(C)C2CCCC2)N(Cc2ccc(F)cc2)C(=O)c2ccc3ccccc3c2)cc1OC (stereo not drawn),-3.0,-0.4,-0.7,2.1,4.3,·,·
NS(=O)(=O)c1ccc(CCNC(=O)c2ccc3nccnc3c2)cc1,-68.9,-50.9,3.1,18.3,15.0*,34.4*,26.1*
O=C(COC(=O)c1ccccc1O)Nc1cccc2ccccc12,-1.6,-2.2,-0.7,16.7,14.3*,9.0,1.6
CCOC(=O)N1CCN(C(=O)c2ccc(Cn3c(=S)[nH]c4cc(OCC)c(OCC)cc4c3=O)cc2)CC1,-4.8,-1.6,-6.1,0.3,0.7,·,·
COc1cc(-c2nnc(COC(=O)c3ccc(C)o3)o2)cc(OC)c1OC,-9.6,-3.0,3.7,38.8*,18.3*,9.3,7.6
SMILES,PLC-beta3 inh,PLCg1 inh,LEDGF integ inh,UHRF1 binding,MBD2 DNA inh,UHRF1 ctr MBD2,MBD2 DBD conf
O=C(O)c1cccc2c3c([nH]c12)CCCC3,-34.8,-21.9,-3.0,0.5,18.1*,5.1,2.5
O=S1(=O)c2ccc(N3CCSCC3)cc2Oc2ccccc2CN1Cc1cn(Cc2ccc(F)cc2)nn1,-0.3,-2.1,1.2,2.2,-3.7,·,·
O=C(NC(Cc1ccccc1)C(=O)O)/C(=C/c1ccco1)NC(=O)c1cccc([N+](=O)[O-])c1 (stereo not drawn),-10.5,-6.6,-0.5,20.6,11.2,·,·
COc1ccc(NCc2cc3ccccc3[nH]c2=O)cc1,-277.3,-222.8,0.6,-7.0,-5.1,·,·
COc1ccccc1CCn1cnc(-c2ccc(F)cc2F)c1CC(C)C,3.9,1.2,0.9,4.3,2.4,·,·
CC(=O)Nc1ccc2c(c1)ncn2C1CCCCC1,1.6,1.4,-1.1,-1.5,34.4*,2.7,2.2
COC(=O)[C@]12C[C@H](CC(=O)N3CCC(c4ccccc4)CC3)C(=O)N(Cc3ccc(Cl)cc3Cl)C1=C[C@H](C(C)(C)C)O[C@@H]2C,0.9,3.4,0.1,-3.5,-6.8,·,·
CCN(CC)CCNc1nc2cc(OC)c(OC)cc2c2nc(-c3ccccc3)nn12,-295.6,-256.0,-4.5,38.1*,31.3*,33.5*,25.1*
CC(COc1ccccc1)CN1CCC(C(O)(c2ccccc2)c2ccccc2)CC1 (stereo not drawn),5.4,4.8,-1.6,-1.3,3.2,·,·
O=C(CCc1ccccc1)N[C@H]1[C@@H](OC(=O)c2ccc([N+](=O)[O-])cc2)CCC[C@]12C(=O)N(Cc1ccccc1)c1ccccc12,3.9,-0.4,3.9,0.5,2.2,·,·
CN(C(=O)C=Cc1ccccc1)c1ccccc1,-2.9,2.7,-0.6,1.7,24.3*,4.8,0.9
COc1ccc(-c2[nH]nc3oc(=O)cc(C)c23)cc1,i,i,-2.0,20.4,14.5*,2.9,1.4
C=CCOc1ccc(CNCC2CCCO2)cc1 (stereo not drawn),-7.8,-3.3,13.0,38.5*,21.9*,7.2,0.9
O=S1(=O)c2ccc(N3CCN(Cc4ccccc4F)CC3)cc2Oc2ccccc2CN1Cc1cn(Cc2ccc(C(F)(F)F)cc2)nn1,-1.6,-1.1,2.3,2.8,4.2,·,·
COC(=O)[C@@]12CCCCC3=C1N(CCC3)C(=O)[C@H]2CC(=O)NCc1ccc(C)o1,-0.6,-1.3,0.3,-0.3,5.9,·,·

# Source: PubChem
